In PubChem BioAssay (NCI) one finds growth data, which are given here for 14 compounds.

Compounds without any hit were thinned out: in the full panel of roughly 83,000, 20% have a hit.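 The endpoint reported here, percent growth, reads 100 for growth as untreated, 0 for no net growth and -100 for all cells dead.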 Values without a mark were called inactive. Active and inactive are the calls of the source. How the source made its calls: active means growth percent below 10; inactive means the rest.

What all share (test): NCI-60 one-dose screen, 48 h (100 = growth as untreated, 0 = no growth, -100 = all killed)
One assay relates to HCT-15 colon. As to conditions: 10 µM unless noted.
Another assay deals with HT29 colon. Conditions: 10 µM unless noted.
The next assay concerns PC-3 prostate. Conditions: 10 µM unless noted.
Another assay has as its system SK-MEL-5 melanoma. Conditions: 10 µM unless noted.
The next assay concerns UACC-62 melanoma. Conditions: 10 µM unless noted.
In another assay the test system is SK-MEL-28 melanoma. As to conditions: 10 µM unless noted.
A further assay relates to EKVX NSCLC. As to conditions: 10 µM unless noted.
The next assay deals with SN12C renal. As to conditions: 10 µM unless noted.
For a further assay, the system named is UO-31 renal. Conditions: 10 µM unless noted.
The next assay has as its system TK-10 renal. Conditions: 10 µM unless noted.
For another assay, the system named is ACHN renal. As to conditions: 10 µM unless noted.
In the next assay the test system is CAKI-1 renal. Conditions: 10 µM unless noted.
The subject of another assay is A498 renal. As to conditions: 10 µM unless noted.
A further assay concerns CCRF-CEM leukemia. As to conditions: 10 µM unless noted.
The test system of a further assay is MOLT-4 leukemia. As to conditions: 10 µM unless noted.
The next assay concerns SNB-19 CNS. Conditions: 10 µM unless noted.
A further assay relates to LOX IMVI melanoma. As to conditions: 10 µM.
In another assay the test system is SK-MEL-2 melanoma. As to conditions: 10 µM unless noted.
The test system of another assay is U251 CNS. Conditions: 10 µM unless noted.
Another assay deals with SNB-75 CNS. Conditions: 10 µM unless noted.

With `N#CCc1cccc2ccccc12`, the growth is 100% in the assay on HCT-15 colon; 96% in the assay with HT29 colon; 90.9% in the assay with PC-3 prostate; 104% in the assay with SK-MEL-5 melanoma; 111% in the assay on UACC-62 melanoma; 94.7% with SK-MEL-28 melanoma. Besides, the growth was 101% in the assay on EKVX NSCLC; 110% in the assay on SN12C renal; 92% in the assay on UO-31 renal; 98.3% with TK-10 renal; 103% in the assay with ACHN renal; 103% with CAKI-1 renal. The growth in the assay on A498 renal is 109%; in the assay with CCRF-CEM leukemia, 91.9%; in the assay on MOLT-4 leukemia, 92%.
As for `NCCCN(CCCN)CCCNCc1c2ccccc2c(CNCCCN(CCCN)CCCN)c2ccccc12`, the growth in the assay with HCT-15 colon was 110%; with HT29 colon, 91.9%; in the assay with SNB-19 CNS, 106%; in the assay on PC-3 prostate, 90.8%; in the assay on SK-MEL-5 melanoma, 98.6%; with UACC-62 melanoma it was 98.2%. The growth in the assay with LOX IMVI melanoma is 99.8%; in the assay on SK-MEL-28 melanoma, 106%; in the assay with SK-MEL-2 melanoma, 100%; in the assay with EKVX NSCLC, 89.4%; in the assay with SN12C renal, 110%; in the assay on UO-31 renal it was 72.4%. Also, the growth with TK-10 renal was 97.5%; with ACHN renal, 100%; in the assay on A498 renal, 95.4%; with CCRF-CEM leukemia it was 102%; with MOLT-4 leukemia it was 98.8%.
For the compound `CN(C)c1ccc(/C=C/c2nccc3ccccc23)cc1`, the growth in the assay with HCT-15 colon is 66.4%; in the assay on HT29 colon, 98.6%; in the assay on SNB-19 CNS, 79.4%; with PC-3 prostate it was 83.4%; in the assay on SK-MEL-5 melanoma, 86.7%; in the assay with UACC-62 melanoma it was 60.9%. For the same compound, the growth in the assay with LOX IMVI melanoma was 87.8%; in the assay with SK-MEL-28 melanoma, 89.4%; with SN12C renal it was 75.6%; in the assay with UO-31 renal, 58.4%; in the assay on TK-10 renal, 88.2%; in the assay with ACHN renal it was 87.1%. For the same compound, the values for the growth with CAKI-1 renal and with MOLT-4 leukemia were 73.6% and 99.9%, respectively.
For the compound `N#CC(I)CS(=O)(=O)c1ccccc1` (centres undefined), the growth in the assay with HCT-15 colon is 64.2%; in the assay with HT29 colon it was 50.9%; in the assay with U251 CNS, 91.2%; in the assay on PC-3 prostate, 90.8%; in the assay on SK-MEL-5 melanoma, 97.5%; in the assay with UACC-62 melanoma, 84.4%. Also, the growth is 70.8% with LOX IMVI melanoma; 97% in the assay with SK-MEL-28 melanoma; 91.6% in the assay with SK-MEL-2 melanoma; 93.4% with SN12C renal; 77.2% in the assay on UO-31 renal; 89.7% in the assay with TK-10 renal. The growth is 36.7% with ACHN renal; 55.4% in the assay on CAKI-1 renal; 121% with A498 renal; 3.27% (active) with CCRF-CEM leukemia; 88.9% in the assay with MOLT-4 leukemia.
With `O=C1/C(=C/c2ccccn2)CCc2ccccc21`, the growth with HT29 colon was 97.6%; in the assay with SNB-75 CNS it was 97.7%; in the assay on SNB-19 CNS, 97%; with U251 CNS it was 100%; in the assay on PC-3 prostate it was 94.6%; in the assay on SK-MEL-5 melanoma it was 97.2%. In addition, the growth in the assay with UACC-62 melanoma was 97.5%; in the assay on LOX IMVI melanoma it was 86.5%; in the assay with SK-MEL-28 melanoma, 111%; with SK-MEL-2 melanoma it was 105%; with SN12C renal, 102%; in the assay on UO-31 renal, 101%. Further, the growth with TK-10 renal was 95.4%; in the assay with ACHN renal it was 104%; in the assay on CAKI-1 renal it was 84.8%; with A498 renal, 77.7%; in the assay with CCRF-CEM leukemia it was 51.6%; with MOLT-4 leukemia it was 49%.
As to `CCCCCCCCc1cc(Cl)c(O)c(Cl)c1`, the growth with HCT-15 colon was 115%; in the assay on SNB-19 CNS, 93.2%; with U251 CNS, 101%; in the assay on PC-3 prostate, 89.9%; in the assay with SK-MEL-5 melanoma, 108%; in the assay with UACC-62 melanoma, 99.5%. The growth in the assay on LOX IMVI melanoma was 95.6%; in the assay with SK-MEL-28 melanoma, 112%; with EKVX NSCLC, 98.9%; with SN12C renal it was 103%; with UO-31 renal it was 97.2%; with TK-10 renal, 113%. The growth was 103% with ACHN renal; 89.6% in the assay on CAKI-1 renal; 108% with A498 renal; 111% in the assay with CCRF-CEM leukemia; 98.2% in the assay with MOLT-4 leukemia.
On to `O=C1C=CC(=O)N1c1cc(Cl)c(Cl)cc1Cl`, for which the growth was 113% with HCT-15 colon; 101% in the assay on HT29 colon; 101% in the assay with U251 CNS; 100% with PC-3 prostate; 111% in the assay with SK-MEL-5 melanoma; 105% with UACC-62 melanoma. Moreover, the growth in the assay on LOX IMVI melanoma was 97.9%; with SK-MEL-28 melanoma, 107%; in the assay on SK-MEL-2 melanoma it was 87.2%; in the assay on SN12C renal, 104%; with UO-31 renal it was 76.7%; with TK-10 renal, 106%. Besides, the growth in the assay on ACHN renal was 96%; in the assay on CAKI-1 renal, 103%; with A498 renal, 105%; with CCRF-CEM leukemia, 37.5%; with MOLT-4 leukemia, 95.5%.
With `CC(=O)Nc1ccc(C(=O)CCl)cc1`, the growth in the assay with HT29 colon was 8.26% (active); in the assay with SNB-75 CNS, 84.3%; in the assay with SNB-19 CNS, 82.5%; in the assay on U251 CNS, 86.3%; with PC-3 prostate, 92.9%; with SK-MEL-5 melanoma, 107%. The growth in the assay with UACC-62 melanoma is 81.3%; in the assay on LOX IMVI melanoma it was -53.6% (active); with SK-MEL-28 melanoma, 69.6%; in the assay on SK-MEL-2 melanoma, 96.6%; with SN12C renal it was 90.6%; in the assay with UO-31 renal, 54.2%. Also, the growth in the assay on TK-10 renal is 43.8%; in the assay with ACHN renal, -58% (active); with CAKI-1 renal it was 38.6%; with A498 renal it was 99.8%; with CCRF-CEM leukemia, -49.9% (active); in the assay on MOLT-4 leukemia, 73.6%.
For `CCCOS(=O)(=O)c1ccccc1`, the growth with HCT-15 colon was 102%; in the assay on HT29 colon, 110%; with PC-3 prostate, 92.1%; with SK-MEL-5 melanoma, 112%; with UACC-62 melanoma, 102%; with SK-MEL-28 melanoma it was 122%. Besides, the growth was 114% in the assay with SK-MEL-2 melanoma; 110% with EKVX NSCLC; 103% in the assay on SN12C renal; 83.3% with UO-31 renal; 102% in the assay on ACHN renal; 91.8% in the assay with CAKI-1 renal. Further, the growth was 100% in the assay on A498 renal, 6.52% (active) in the assay on CCRF-CEM leukemia and 107% in the assay with MOLT-4 leukemia.
Consider `CC(C)(C)c1ccc(O)c(-c2ccccc2)c1`, for which the growth in the assay on HCT-15 colon was 102%; with HT29 colon, 107%; in the assay on SNB-19 CNS, 121%; in the assay with PC-3 prostate, 95.2%; in the assay on SK-MEL-5 melanoma, 116%; in the assay with UACC-62 melanoma, 103%. Moreover, the growth was 119% in the assay on SK-MEL-28 melanoma; 103% in the assay on EKVX NSCLC; 109% with SN12C renal; 110% in the assay with UO-31 renal; 99.5% in the assay on TK-10 renal; 102% in the assay with ACHN renal. The growth is 86.7% with CAKI-1 renal, 121% in the assay with A498 renal, 97.1% in the assay on CCRF-CEM leukemia and -54.2% (active) in the assay on MOLT-4 leukemia.
In the case of `Cc1cc(Br)c2nsnc2c1[N+](=O)[O-]`, the growth is 27.4% with HCT-15 colon; 50.1% with SNB-75 CNS; 52.9% with SNB-19 CNS; 36.9% in the assay with U251 CNS; 49% with PC-3 prostate; 54.1% with SK-MEL-5 melanoma. Also, the growth in the assay with UACC-62 melanoma is 56.5%; with LOX IMVI melanoma it was 8.37% (active); with SK-MEL-28 melanoma, 63.3%; in the assay on EKVX NSCLC it was 106%; in the assay on SN12C renal it was 29.4%; with UO-31 renal, 40.2%. The growth in the assay with TK-10 renal was 36%; in the assay on ACHN renal, 36.2%; with CAKI-1 renal, -34.5% (active); in the assay with A498 renal, 99.2%; in the assay with CCRF-CEM leukemia, 20.1%; with MOLT-4 leukemia, 39.4%.
For `CCOc1cc(F)c([N+](=O)[O-])cc1[N+](=O)[O-]`, the growth was 2.66% (active) in the assay on HT29 colon; 64.5% in the assay with SNB-75 CNS; 92.2% in the assay with SNB-19 CNS; 29.6% with U251 CNS; 66.4% with PC-3 prostate; 76.7% in the assay with SK-MEL-5 melanoma. The growth was 78.2% in the assay on UACC-62 melanoma; -44% (active) with LOX IMVI melanoma; 70.1% in the assay with SK-MEL-28 melanoma; 50.4% in the assay with SK-MEL-2 melanoma; 101% in the assay on EKVX NSCLC; 90.5% in the assay on SN12C renal. The growth with UO-31 renal was 45.4%; with ACHN renal it was 12.7%; with CAKI-1 renal it was 18.8%; in the assay on A498 renal, 101%; with CCRF-CEM leukemia, 9.98% (active); in the assay with MOLT-4 leukemia, 9.18% (active).
Regarding `CCCC[n+]1c(/C=C\c2c(OC)cc(OC)cc2OC)ccc2ccccc21`, the growth in the assay on HCT-15 colon was 35.1%; with HT29 colon, -33.5% (active); with PC-3 prostate, 2.91% (active); with SK-MEL-5 melanoma, -97.2% (active); in the assay with UACC-62 melanoma, -37.2% (active); with LOX IMVI melanoma, -75.5% (active). Also, the growth in the assay on SK-MEL-28 melanoma was -10.8% (active); with SK-MEL-2 melanoma, -44.7% (active); in the assay with SN12C renal, 3.62% (active); in the assay on UO-31 renal it was 1.45% (active); in the assay on TK-10 renal, -12.7% (active); with ACHN renal it was 9.92% (active). The growth with CAKI-1 renal is -41.6% (active); in the assay with A498 renal it was -23.4% (active); in the assay on CCRF-CEM leukemia, 1.26% (active); with MOLT-4 leukemia it was -22.5% (active).
Turning to `S=C1SCN(Cc2cccs2)CN1Cc1cccs1`, the growth in the assay on HT29 colon was 97.2%; with SNB-75 CNS, 86.2%; in the assay on SNB-19 CNS, 96.5%; in the assay on U251 CNS it was 95.6%; in the assay with PC-3 prostate it was 96.2%; with SK-MEL-5 melanoma it was 94%. The growth in the assay with UACC-62 melanoma is 94%; in the assay with LOX IMVI melanoma, 93%; in the assay on SK-MEL-28 melanoma, 109%; with SK-MEL-2 melanoma it was 99%; with SN12C renal it was 98.7%; with UO-31 renal it was 88.8%. Also, the growth with TK-10 renal was 90.7%; in the assay on ACHN renal it was 105%; in the assay with CAKI-1 renal, 99.4%; in the assay with A498 renal it was 95.7%; in the assay with CCRF-CEM leukemia, 70.9%; in the assay on MOLT-4 leukemia, 100%.
